In PubChem BioAssay (NCI) one finds growth inhibition data, which are given here for 10 compounds.

Assay [1] in a line: NCI Yeast Anticancer Drug Screen. Data for the rad50 strain (AID 155).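 Note: 0% = growth of vehicle-only cultures of the same strain.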 The settings on record: S. cerevisiae rad50 strain growth inhibition, stronger effect = higher value. The method, boiled down:
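Relative growth inhibition (compound vs vehicle) was measured in yeast with a defined repair-gene alteration.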

A short description of assay [2]: NCI Yeast Anticancer Drug Screen. Data for the mec2-1 strain (AID 157). The settings on record: S. cerevisiae mec2-1 strain, stronger effect = higher value. The procedure, abridged: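 Each compound was tested on mec2-1 yeast, a strain altered in DNA damage repair or cell cycle control. Growth inhibition is reported relative to vehicle.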
Assay [3] is described as follows: NCI Yeast Anticancer Drug Screen. Data for the sgs1 mgt1 strain (AID 161).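 Note: 0% = growth of cultures given vehicle only.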 The settings on record: S. cerevisiae sgs1 mgt1 strain, stronger effect = higher value. The procedure, abridged: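 Inhibition of yeast growth, normalised to vehicle-treated controls, is reported for a strain bearing genetic alterations in DNA damage repair.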
A short description of assay [4]: NCI Yeast Anticancer Drug Screen. Data for the cln2 rad14 strain (AID 165).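 Note: 0% = growth equal to vehicle treated cultures.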 The settings on record: S. cerevisiae cln2 rad14 strain, stronger effect = higher value. The procedure, abridged: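 Test compounds were added to cln2 rad14 yeast cultures; inhibition of growth was then determined by comparison with vehicle treatment.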
A short description of assay [5]: NCI Yeast Anticancer Drug Screen. Data for the bub3 strain (AID 167). As to conditions: S. cerevisiae bub3 mutant strain, stronger effect = higher value. The method, boiled down: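 Screening used yeast with an engineered genetic alteration affecting cell cycle control. Compound-exposed cultures were compared with vehicle cultures, and reduced growth was taken as inhibition.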

Assay [6] can be described thus: NCI Yeast Anticancer Drug Screen. Data for the mlh1 rad18 strain (AID 175). The settings on record: S. cerevisiae mlh1 rad18 strain growth inhibition, stronger effect = higher value. The method, boiled down:
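Inhibition values reflect reduced growth of mutant yeast versus vehicle-treated controls following compound exposure; the mutations affect DNA damage repair.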

The mark [7] stands for this setting: at 5.0 µM (retest, dose inferred, filed as 0.5).
The mark [8] stands for this setting: at 50.0 µM (retest, dose inferred, filed as 5.0).

Compounds without any hit were thinned out: in the full panel of roughly 79,000, 15% have a hit. Unmarked numbers belong to inactive results. The source made the active and inactive calls. Cut-off read from the data, not from the text of the source: active = growth inhibition above about 70%; inactive = the rest.

For the compound `CC1NS(=O)(=O)N(C)C1=O` (stereo not given), the growth inhibition in assay [1] (setting [7]) is 3%; in assay [1] (setting [8]) it was -5%; in assay [1] (at 50.0 µM), 3.05%; in assay [2] (setting [7]) it was 6%; in assay [2] (setting [8]), 3%; in assay [2] (at 50.0 µM) it was 15.6%. In addition, the growth inhibition in assay [3] (setting [7]) was 5%; in assay [3] (setting [8]), 3%; in assay [3] (at 50.0 µM) it was -2.2%; in assay [4] (setting [7]), 0%; in assay [4] (setting [8]), -13%; in assay [4] (at 50.0 µM) it was 36.7%. Moreover, the growth inhibition in assay [5] (setting [7]) is 6%; in assay [5] (setting [8]), 16%; in assay [5] (at 50.0 µM) it was 8.55%; in assay [6] (setting [7]), 2%; in assay [6] (setting [8]), -9%; in assay [6] (at 50.0 µM), -1.05%.
For the compound `O=c1ccc2ccc(Cl)cc2[nH]1`, the growth inhibition in assay [1] (setting [7]) was -9%; in assay [1] (setting [8]) it was 1%; in assay [1] (at 50.0 µM), -27.9%; in assay [2] (setting [7]), -5%; in assay [2] (setting [8]), 16%; in assay [2] (at 50.0 µM) it was -5.9%. Also, the growth inhibition in assay [3] (setting [7]) is -5%; in assay [3] (setting [8]), -8%; in assay [3] (at 50.0 µM), 8.05%; in assay [4] (setting [7]) it was 17%; in assay [4] (setting [8]) it was 17%; in assay [4] (at 50.0 µM), 50%. For the same compound, the growth inhibition in assay [5] (setting [7]) was 4%; in assay [5] (setting [8]) it was 1%; in assay [5] (at 50.0 µM) it was -10.3%; in assay [6] (setting [7]) it was 9%; in assay [6] (setting [8]), 20%; in assay [6] (at 50.0 µM), 4.8%.
For the compound `Cc1cc(NCCO)nc2c1ccc1ccccc12`, the growth inhibition in assay [1] (setting [7]) is 5%; in assay [1] (setting [8]), 9%; in assay [1] (at 50.0 µM), 53.9%; in assay [2] (setting [7]), 3%; in assay [2] (setting [8]), -2%; in assay [2] (at 50.0 µM) it was 35.6%. For the same compound, the growth inhibition in assay [3] (setting [7]) was 3%; in assay [3] (setting [8]), 16%; in assay [3] (at 50.0 µM), 46%; in assay [4] (setting [7]) it was -2%; in assay [4] (setting [8]) it was 23%; in assay [4] (at 50.0 µM), 16.6%. Further, the growth inhibition in assay [5] (setting [7]) is -3%; in assay [5] (setting [8]) it was 16%; in assay [5] (at 50.0 µM) it was 19%; in assay [6] (setting [7]), 2%; in assay [6] (setting [8]) it was 28%; in assay [6] (at 50.0 µM), 61.2%.
Take `CC(=O)OC12CCC3C4CC=C5CC(O)CCC5(C)C4C(=O)C3C1(C)N1CC(C)CC(O)C1C2C` (stereo not given): the growth inhibition is 7% in assay [1] (setting [7]); 40% in assay [1] (setting [8]); 74.5% (active) in assay [1] (at 50.0 µM); 10% in assay [2] (setting [7]); 42% in assay [2] (setting [8]); 59.5% in assay [2] (at 50.0 µM). Also, the growth inhibition was 5% in assay [3] (setting [7]); 68% in assay [3] (setting [8]); 62.2% in assay [3] (at 50.0 µM); 18% in assay [4] (setting [7]); 62% in assay [4] (setting [8]); 56.9% in assay [4] (at 50.0 µM). The growth inhibition in assay [5] (setting [7]) is 16%; in assay [5] (setting [8]), 74% (active); in assay [5] (at 50.0 µM) it was 64.2%; in assay [6] (setting [7]), -23%; in assay [6] (setting [8]), 59%; in assay [6] (at 50.0 µM), 47%.
On to `Cc1ccc(Nc2nc3c(s2)C(=O)c2ccccc2C3=O)cc1`, for which the growth inhibition is 37% in assay [1] (setting [7]); 97% (active) in assay [1] (setting [8]); 98.2% (active) in assay [1] (at 50.0 µM); 61% in assay [2] (setting [7]); 98% (active) in assay [2] (setting [8]); 98.8% (active) in assay [2] (at 50.0 µM). Besides, the growth inhibition in assay [3] (setting [7]) is 34%; in assay [3] (setting [8]), 98% (active); in assay [3] (at 50.0 µM) it was 98.7% (active); in assay [4] (setting [7]), 3%; in assay [4] (setting [8]) it was 96% (active); in assay [4] (at 50.0 µM), 97.8% (active). The growth inhibition in assay [5] (setting [7]) is 91% (active); in assay [5] (setting [8]), 97% (active); in assay [5] (at 50.0 µM), 98.7% (active); in assay [6] (setting [7]) it was 61%; in assay [6] (setting [8]), 97% (active); in assay [6] (at 50.0 µM) it was 97.7% (active).
As to `c1ccc(N/N=C2/CCCC3/C(=N\Nc4ccccc4)CCCC23)cc1` (stereo not given), the growth inhibition in assay [1] (setting [7]) is 3%; in assay [1] (setting [8]) it was 99% (active); in assay [1] (at 50.0 µM), 98.2% (active); in assay [2] (setting [7]) it was -5%; in assay [2] (setting [8]), 99% (active); in assay [2] (at 50.0 µM), 65.5%. For the same compound, the growth inhibition in assay [3] (setting [7]) was 13%; in assay [3] (setting [8]), 99% (active); in assay [3] (at 50.0 µM), 63.2%; in assay [4] (setting [7]) it was -11%; in assay [4] (setting [8]), 99% (active); in assay [4] (at 50.0 µM) it was 73.8% (active). In addition, the growth inhibition is -8% in assay [5] (setting [7]); 98% (active) in assay [5] (setting [8]); 9.85% in assay [5] (at 50.0 µM); 15% in assay [6] (setting [7]); 99% (active) in assay [6] (setting [8]); 96.1% (active) in assay [6] (at 50.0 µM).
As for `COc1ccc(OC)c(/C=C2/C(=O)ON=C2C)c1`, the growth inhibition in assay [1] (setting [7]) is -14%; in assay [1] (setting [8]), 7%; in assay [1] (at 50.0 µM) it was 42.4%; in assay [2] (setting [7]), -11%; in assay [2] (setting [8]), 5%; in assay [2] (at 50.0 µM), 54.4%. For the same compound, the growth inhibition in assay [3] (setting [7]) was 1%; in assay [3] (setting [8]), 27%; in assay [3] (at 50.0 µM), 70% (active); in assay [4] (setting [7]), 0%; in assay [4] (setting [8]), 14%; in assay [4] (at 50.0 µM), 22%. For the same compound, the growth inhibition in assay [5] (setting [7]) is 11%; in assay [5] (setting [8]) it was 23%; in assay [5] (at 50.0 µM), 43.5%; in assay [6] (setting [7]) it was 8%; in assay [6] (setting [8]) it was 23%; in assay [6] (at 50.0 µM), 22.7%.
`CN/N=C(\C)C(CN1CCCCC1)C(C1=C(O)c2ccccc2OC1)c1ccccc1` (stereo not given): the growth inhibition in assay [1] (setting [7]) is 25%; in assay [1] (setting [8]), 25%; in assay [1] (at 50.0 µM), 69.8%; in assay [2] (setting [7]), 25%; in assay [2] (setting [8]), 25%; in assay [2] (at 50.0 µM), 57.6%. In addition, the growth inhibition is 9% in assay [3] (setting [7]); 9% in assay [3] (setting [8]); 78.7% (active) in assay [3] (at 50.0 µM); -1% in assay [4] (setting [7]); -1% in assay [4] (setting [8]); 66.7% in assay [4] (at 50.0 µM). The growth inhibition is 10% in assay [5] (setting [7]); 10% in assay [5] (setting [8]); 67.7% in assay [5] (at 50.0 µM); 25% in assay [6] (setting [7]); 25% in assay [6] (setting [8]); 72% (active) in assay [6] (at 50.0 µM).
For the compound `N#CC1Sc2ccccc2N1C(=O)c1ccccc1` (stereo not given), the growth inhibition is -2% in assay [1] (setting [7]); 3% in assay [1] (setting [8]); 96.6% (active) in assay [1] (at 50.0 µM); -15% in assay [2] (setting [7]); -6% in assay [2] (setting [8]); 91% (active) in assay [2] (at 50.0 µM). Also, the growth inhibition in assay [3] (setting [7]) was -2%; in assay [3] (setting [8]), -19%; in assay [3] (at 50.0 µM), 93% (active); in assay [4] (setting [7]), -12%; in assay [4] (setting [8]), -19%; in assay [4] (at 50.0 µM), 78% (active). Besides, the growth inhibition in assay [5] (setting [7]) is -10%; in assay [5] (setting [8]), 4%; in assay [5] (at 50.0 µM), 84.2% (active); in assay [6] (setting [7]), -12%; in assay [6] (setting [8]), -5%; in assay [6] (at 50.0 µM) it was 98% (active).
For `O=[N+]([O-])c1nccn1CCCNCCCn1ccnc1[N+](=O)[O-]`, the growth inhibition in assay [1] (setting [7]) is 27%; in assay [1] (setting [8]), 28%; in assay [1] (at 50.0 µM) it was 0.45%; in assay [2] (setting [7]) it was 0%; in assay [2] (setting [8]) it was -2%; in assay [2] (at 50.0 µM) it was 1.2%. For the same compound, the growth inhibition was 15% in assay [3] (setting [7]); 26% in assay [3] (setting [8]); -6.7% in assay [3] (at 50.0 µM); 24% in assay [4] (setting [7]); 17% in assay [4] (setting [8]); -20.1% in assay [4] (at 50.0 µM). The growth inhibition in assay [5] (setting [7]) is 8%; in assay [5] (setting [8]), 14%; in assay [5] (at 50.0 µM), -14.9%; in assay [6] (setting [7]), 24%; in assay [6] (setting [8]), 20%; in assay [6] (at 50.0 µM) it was 21.1%.
